# Measurements published in PubChem BioAssay (Tox21).
# Unmarked numbers belong to inactive results. Results filed as inconclusive are left out. A call without a number means that no potency is given here. Calls of active or inactive are those of the source. Unless noted, the call rests on the fitted dose curve; in most records, active means well fitted curve in the direction sought with a large enough effect in the repeat runs; inconclusive means weak or mixed curves; inactive means no such curve, though single readings can be large; an effect the other way counts as inactive or inconclusive.
# How the values were obtained:
# [1] = qHTS assay to identify small molecule agonists of the estrogen receptor alpha (ER-alpha) signaling pathway in the presence of an antagonist - cell viability counter screen (AID 1259386);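 further: cells exposed to compounds for 22 h at 37 °C before the viability read; nearly all actives have a fitted effect of over 30% in size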; further: potency means the concentration at half of the fitted maximal effect; on activity change, negative = cytotoxicity: series mostly up to about 92 µM
# Method in brief: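 Cell viability in VM7Luc4E2 cells (endogenous full-length ER-alpha) measured by CellTiter-Fluor fluorescence in the same wells as the luciferase screen. Cells pre-cultured 5 days in charcoal-stripped serum, then treated 22 h with compounds at 15 concentrations plus 10.0nM ICI-182,780.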
# [2] = biological target: Progesterone receptor (Homo sapiens) (UniProt P06401); experiment: qHTS assay to identify small molecule agonists of the progesterone receptor (PR) signaling pathway (AID 1346784; calls by dose curve; further: nearly all actives have a fitted effect of over 30% in size)
# Chain of Progesterone receptor (Homo sapiens) (P06401 whole entry, looked up): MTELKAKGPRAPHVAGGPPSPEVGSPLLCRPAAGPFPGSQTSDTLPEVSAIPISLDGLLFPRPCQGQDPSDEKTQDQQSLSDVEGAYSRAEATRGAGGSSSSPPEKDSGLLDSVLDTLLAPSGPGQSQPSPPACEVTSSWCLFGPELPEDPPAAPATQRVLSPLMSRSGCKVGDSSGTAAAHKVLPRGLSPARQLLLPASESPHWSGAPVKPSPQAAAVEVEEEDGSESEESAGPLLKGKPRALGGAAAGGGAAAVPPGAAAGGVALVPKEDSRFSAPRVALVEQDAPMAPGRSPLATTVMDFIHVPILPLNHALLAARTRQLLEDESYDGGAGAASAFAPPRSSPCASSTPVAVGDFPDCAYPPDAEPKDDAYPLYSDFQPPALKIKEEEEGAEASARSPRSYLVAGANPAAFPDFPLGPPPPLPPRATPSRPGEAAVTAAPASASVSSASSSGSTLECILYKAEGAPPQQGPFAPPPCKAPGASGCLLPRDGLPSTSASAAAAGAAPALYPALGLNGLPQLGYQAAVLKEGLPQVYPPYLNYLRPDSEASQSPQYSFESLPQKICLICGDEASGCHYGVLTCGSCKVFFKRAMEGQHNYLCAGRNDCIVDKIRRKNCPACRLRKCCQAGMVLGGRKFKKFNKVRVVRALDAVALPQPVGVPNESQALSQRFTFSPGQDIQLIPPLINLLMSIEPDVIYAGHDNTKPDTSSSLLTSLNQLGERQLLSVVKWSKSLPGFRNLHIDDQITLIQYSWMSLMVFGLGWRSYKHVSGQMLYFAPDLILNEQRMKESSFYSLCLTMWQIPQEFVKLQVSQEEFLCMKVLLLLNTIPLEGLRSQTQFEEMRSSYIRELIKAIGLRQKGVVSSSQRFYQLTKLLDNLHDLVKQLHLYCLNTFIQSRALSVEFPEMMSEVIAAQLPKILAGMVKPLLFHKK
# Method in brief: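 Cells (PR-UAS-bla HEK 293T, GripTite) were plated in assay medium containing 2% charcoal-stripped FBS and incubated 6 hr. Test compounds in DMSO were added for 16 hr at 37C. FRET substrate was then loaded for 2 hr at room temperature before fluorescence reading.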
# [3] = biological target: Progesterone receptor (Homo sapiens) (UniProt P06401); experiment: qHTS assay to identify small molecule antagonists of the progesterone receptor (PR) signaling pathway (AID 1346795; active means well fitted inhibition curve with a large enough effect in the signal ratio in the repeat runs, not every such curve was filed as active; the % refers to the signal ratio)
# Method in brief: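 Antagonist mode: compounds tested against 1 nM (final) promegestone stimulation in HEK293T cells expressing PR-UAS-bla reporter, 16 hr at 37C, 5% CO2; beta-lactamase activity detected via B/G FRET substrate after 2 hr at room temperature.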
# [4] = qHTS assay to identify small molecule antagonists of the TGF-beta/Smad signaling pathway - cell viability counter screen (AID 1346824); further: nearly all actives have a fitted effect of over 50% in size
# Method in brief: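 SBE-bla HEK 293T cells, incubated overnight, then compound plus 0.25 ng/mL TGF-beta1 (stock added) for 5 hr at 37 C. Viability was read in the same wells by CellTiter-Glo luminescence after 30 min at room temperature.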
# [5] = qHTS assay to identify small molecule agonists of the TGF-beta/Smad signaling pathway - cell viability counter screen (AID 1346829); further: top concentration of the series differs between compounds; nearly all actives have a fitted effect of over 45% in size
# Method in brief: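 Luminescence from CellTiter-Glo, read after a 30 min room-temperature incubation, gives cell viability of SBE-bla HEK 293T cells treated 5 hr with compounds at 37 C.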
# [6] = qHTS assay to identify small molecule agonists of the TGF-beta/Smad signaling pathway (AID 1346859; active means well fitted activation curve with a large enough effect in the signal ratio in the repeat runs, not every such curve was filed as active; the % refers to the signal ratio; further: series mostly up to about 77 µM)
# Method in brief: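 Reporter line: HEK 293T with stably integrated SBE-controlled beta-lactamase. Compound exposure lasts 5 hr at 37 C and 5% CO2; substrate loading follows for 2 hr at room temperature, with emission read at 460 and 530 nm.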
# [7] = qHTS assay to identify small molecule agonists of the progesterone receptor (PR) signaling pathway - cell viability counter screen (AID 1346799; calls by dose curve; further: nearly all actives have a fitted effect of over 45% in size)
# Method in brief: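 Cells (PR-UAS-bla HEK293T) are plated at 3,000/well in 2% charcoal-stripped FBS medium, rested 6 hr, dosed and incubated 16 hr at 37C. CellTiter-Glo is then added and luminescence measured after 30 min at room temperature.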
# [8] = biological target: Thyrotropin-releasing hormone receptor (Homo sapiens) (UniProt P34981); experiment: qHTS assay to identify small molecule antagonists of the thyrotropin-releasing hormone receptor (TRHR) signaling pathway (AID 1346877; active means well fitted inhibition curve with a large enough effect in the repeat runs, not every such curve was filed as active; further: series mostly up to about 51 µM)
# Chain of Thyrotropin-releasing hormone receptor (Homo sapiens) (P34981 whole entry, looked up): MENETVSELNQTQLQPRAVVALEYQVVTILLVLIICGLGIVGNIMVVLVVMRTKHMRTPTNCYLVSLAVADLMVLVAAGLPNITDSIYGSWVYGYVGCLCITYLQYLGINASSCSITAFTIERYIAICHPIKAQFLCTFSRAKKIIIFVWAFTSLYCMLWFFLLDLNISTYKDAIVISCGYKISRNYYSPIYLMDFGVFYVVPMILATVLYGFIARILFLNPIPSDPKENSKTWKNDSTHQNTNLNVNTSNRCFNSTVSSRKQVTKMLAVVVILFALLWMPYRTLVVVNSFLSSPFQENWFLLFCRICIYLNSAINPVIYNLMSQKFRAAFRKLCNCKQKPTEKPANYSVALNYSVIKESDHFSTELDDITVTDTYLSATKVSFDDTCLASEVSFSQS
# Method in brief: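 TRHR-expressing HEK293 cells loaded with calcium dye for 2 h at 37 C; compounds pre-incubated 5 min at room temperature before TRH challenge at 1 nM final. Intracellular calcium fluorescence read kinetically for 3 min; 15 concentrations in triplicate.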
# [9] = biological target: Thyrotropin-releasing hormone receptor (Homo sapiens) (UniProt P34981); experiment: qHTS assay to identify small molecule agonists of the thyrotropin-releasing hormone receptor (TRHR) signaling pathway (AID 1346891; calls by dose curve; further: series mostly up to about 58 µM)
# Method in brief: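 Cells: TRHR-Hek293, seeded and incubated 18 h. Dye loading: 2 h at 37 °C. Compound added from DMSO stock by pin tool. Read-out: kinetic calcium fluorescence over 3 min.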
# [10] = qHTS assay to identify small molecule antagonists of the progesterone receptor (PR) signaling pathway - cell viability counter screen (AID 1346798); further: series mostly up to about 92 µM; nearly all actives have a fitted effect of over 50% in size
# Method in brief: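 Counter screen for cytotoxicity: viability of PR-UAS-bla HEK293T cells was measured with CellTiter-Glo luminescence following 16 hr compound exposure in the presence of R5020.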
smiles,measurement,setting,value
[Ca+2],Potency,[1],inactive
same,Potency,[2],inactive
same,Potency,[3],inactive
same,outcome,[4],inactive
same,outcome,[5],inactive
same,outcome,[6],inactive
CCN[C@@H]1C[C@H](N)[C@@H](OC2OC(CN)=CCC2N)[C@H](O)[C@H]1O[C@H]1OC[C@](C)(O)[C@H](NC)[C@H]1O (stereo partly drawn),"activity change, negative = cytotoxicity",[1],7.38% [at 0.349 µM]
same,activation,[2],0.0091% [at 0.349 µM]
same,"activity change, negative = inhibition",[3],9.29% [at 0.348 µM]
same,"activity change, negative = cytotoxicity",[7],-2.08% [at 0.349 µM]
same,"viability change, negative = cytotoxic",[4],6.56% [at 0.29 µM]
same,"activity change, negative = cytotoxicity",[5],-2.15% [at 0.29 µM]
same,activation,[6],-2.06% [at 0.29 µM]
same,"activity, negative = inhibition",[8],0.737% [at 0.194 µM]
same,activation,[9],-0.947% [at 0.218 µM]
NC(=O)N1c2ccccc2CC(=O)c2ccccc21,Potency,[1],inactive
same,Potency,[2],inactive
same,Potency,[3],inactive
same,outcome,[4],inactive
same,outcome,[5],inactive
same,outcome,[6],inactive
COc1cc2c(cc1OC)-c1cc3ccc(OC)c(OC)c3c[n+]1CC2,Potency,[1],61.7 µM (active)
same,Potency,[2],inactive
same,Potency,[3],inactive
same,Potency,[7],inactive
same,outcome,[4],inactive
same,outcome,[5],inactive
same,outcome,[8],inactive
same,Potency,[9],inactive
C=CC(=O)OCCCl,Potency,[1],inactive
same,Potency,[2],inactive
same,Potency,[3],inactive
same,Potency,[7],inactive
same,outcome,[4],inactive
same,outcome,[5],inactive
same,outcome,[6],inactive
same,outcome,[8],inactive
same,Potency,[9],inactive
CN(C)CCN(C)CCN(C)C,Potency,[1],inactive
same,Potency,[2],inactive
same,Potency,[3],inactive
same,Potency,[10],inactive
same,outcome,[4],inactive
same,outcome,[5],inactive
same,outcome,[8],inactive
same,Potency,[9],inactive
N[C@@H](CCC(=O)O)C(=O)O,Potency,[1],inactive
same,Potency,[2],inactive
same,Potency,[3],inactive
same,Potency,[7],inactive
same,outcome,[4],inactive
same,outcome,[5],inactive
same,outcome,[6],inactive
same,outcome,[8],inactive
same,Potency,[9],inactive
c1ccc(CCc2ccccc2)cc1,Potency,[1],inactive
same,Potency,[2],inactive
same,Potency,[3],inactive
same,Potency,[7],inactive
same,outcome,[4],inactive
same,outcome,[5],inactive
same,outcome,[8],inactive
same,Potency,[9],inactive
CC(C)(C)C(=O)Oc1ccc(S(=O)(=O)Nc2ccccc2C(=O)NCC(=O)O)cc1,Potency,[1],inactive
same,Potency,[3],inactive
same,Potency,[10],inactive
same,Potency,[7],inactive
same,outcome,[4],inactive
same,outcome,[5],inactive
same,outcome,[6],inactive
same,outcome,[8],inactive
same,Potency,[9],inactive
CC1CCC(CO)CC1 (stereo not drawn),Potency,[1],inactive
same,Potency,[2],inactive
same,Potency,[10],inactive
same,Potency,[7],inactive
same,outcome,[4],inactive
same,outcome,[5],inactive
same,outcome,[8],inactive
same,Potency,[9],inactive
CO/N=C(\C(=O)N[C@@H]1C(=O)N2C(C(=O)O)=C(CSc3nc(=O)c(O)nn3C)CS[C@H]12)c1csc(N)n1,Potency,[1],inactive
same,Potency,[2],inactive
same,Potency,[7],inactive
same,outcome,[4],inactive
same,outcome,[5],inactive
same,outcome,[8],inactive
same,Potency,[9],inactive
CCN1C=CN(C)C1C (stereo not drawn),Potency,[1],inactive
same,Potency,[3],inactive
same,Potency,[10],inactive
same,Potency,[7],inactive
same,outcome,[4],inactive
same,outcome,[5],inactive
same,outcome,[8],inactive
same,Potency,[9],inactive
O=S(=O)(O)c1cc(O)c(O)c(S(=O)(=O)O)c1,Potency,[1],inactive
same,Potency,[3],inactive
same,Potency,[10],inactive
same,Potency,[7],inactive
same,outcome,[4],inactive
same,outcome,[5],inactive
same,outcome,[6],inactive
same,outcome,[8],inactive
same,Potency,[9],inactive
C[N+]1(C)[C@@H]2CC(OC(=O)[C@H](CO)c3ccccc3)C[C@H]1[C@@H]1O[C@@H]12 (stereo partly drawn),Potency,[1],inactive
same,Potency,[3],inactive
same,Potency,[10],inactive
same,Potency,[7],inactive
same,outcome,[4],inactive
same,outcome,[5],inactive
same,outcome,[6],inactive
same,outcome,[8],inactive
same,Potency,[9],inactive
Clc1cc(Cl)c(Cl)nc1Cl,Potency,[1],inactive
same,Potency,[2],inactive
same,Potency,[10],inactive
same,outcome,[4],inactive
same,outcome,[5],inactive
same,outcome,[6],inactive
same,outcome,[8],inactive
same,Potency,[9],inactive
CC(=O)c1ccccc1[N+](=O)[O-],Potency,[1],inactive
same,Potency,[2],inactive
same,Potency,[10],inactive
same,Potency,[7],inactive
same,outcome,[4],inactive
same,outcome,[5],inactive
same,outcome,[6],inactive
same,outcome,[8],inactive
same,Potency,[9],inactive
CCCc1ncc(C[n+]2ccccc2C)c(N)n1,Potency,[1],inactive
same,Potency,[3],inactive
same,Potency,[10],inactive
same,Potency,[7],inactive
same,outcome,[4],inactive
same,outcome,[5],inactive
same,outcome,[8],inactive
same,Potency,[9],inactive
COc1cccc(OC)c1C(=O)N[C@@H]1C(=O)N2[C@@H]1SC(C)(C)[C@@H]2C(=O)O,Potency,[1],inactive
same,Potency,[2],inactive
same,Potency,[7],inactive
same,outcome,[4],inactive
same,outcome,[5],inactive
same,outcome,[6],inactive
CCCCCCCCCCOc1cc2c(=O)c(C(=O)OCC)c[nH]c2cc1OCC,"activity change, negative = cytotoxicity",[1],-3.47% [at 8.39 µM]
same,"activity change, negative = inhibition",[3],-0.779% [at 8.39 µM]
same,"activity change, negative = cytotoxicity",[10],1.18% [at 8.39 µM]
same,"activity change, negative = cytotoxicity",[7],-5.75% [at 8.39 µM]
same,"viability change, negative = cytotoxic",[4],0.981% [at 6.97 µM]
same,"activity change, negative = cytotoxicity",[5],0.83% [at 6.97 µM]
same,activation,[6],0.379% [at 6.97 µM]
same,"activity, negative = inhibition",[8],0.403% [at 4.65 µM]
same,activation,[9],0.481% [at 5.23 µM]
CC1=CCC(O)(C(C)C)CC1 (stereo not drawn),Potency,[1],inactive
same,Potency,[2],inactive
same,Potency,[10],inactive
same,Potency,[7],inactive
same,outcome,[4],inactive
same,outcome,[5],inactive
same,outcome,[6],inactive
same,outcome,[8],inactive
same,Potency,[9],inactive
CCCO[Si](OCCC)(OCCC)OCCC,Potency,[1],inactive
same,Potency,[3],inactive
same,Potency,[10],inactive
same,Potency,[7],inactive
same,outcome,[4],inactive
same,outcome,[5],inactive
same,outcome,[6],inactive
same,outcome,[8],inactive
same,Potency,[9],inactive
CCNS(=O)(=O)c1ccc(C)cc1,Potency,[1],inactive
same,Potency,[2],inactive
same,Potency,[10],inactive
same,Potency,[7],inactive
same,outcome,[4],inactive
same,outcome,[5],inactive
same,outcome,[6],inactive
same,outcome,[8],inactive
same,Potency,[9],inactive
CC(C)COC(=O)c1ccc(N)cc1,Potency,[1],inactive
same,Potency,[3],inactive
same,Potency,[10],inactive
same,Potency,[7],inactive
same,outcome,[4],inactive
same,outcome,[5],inactive
same,outcome,[6],inactive
same,outcome,[8],inactive
same,Potency,[9],inactive
COc1c(N2CCNC(C)C2)c(F)cc2c(=O)c(C(=O)O)cn(C3CC3)c12 (stereo not drawn),Potency,[1],inactive
same,Potency,[3],inactive
same,Potency,[10],inactive
same,Potency,[7],inactive
same,outcome,[4],inactive
same,outcome,[5],inactive
same,outcome,[6],inactive
same,outcome,[8],inactive
same,Potency,[9],inactive
